According to PubChem BioAssay (Tox21):
Inconclusive results are not listed. Activity calls are given as the source filed them. Unless noted, calls come from the whole dose curve; as a rule, active = well fitted curve in the direction sought with a large enough effect in the repeat runs; inconclusive = weak or mixed curves; inactive = no such curve, though single readings can be large; an effect the other way counts as inactive or inconclusive.

Tests used:
[1] = qHTS RealTime-Glo MT Cell Viability Assay in HEK293 cells - 24 hour (AID 1224886); note: top concentration of the series differs between compounds; nearly all actives have a fitted effect of over 50% in size
Method in brief: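 Viability tracked continuously by luminescence as live cells reduce a prosubstrate for NanoLuc; HEK293 cells preincubated 5 h, compound-treated at 37 C, and read at 0, 8, 16, 24, 32 and 40 h.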

[2] = qHTS RealTime-Glo MT Cell Viability Assay in HEK293 cells - 8 hour (AID 1224887); note: top concentration of the series differs between compounds; nearly all actives have a fitted effect of over 50% in size
Method in brief: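 Luminescence, which tracks viable cell number through reduction of the prosubstrate to a NanoLuc substrate, was read over continuous 37 C culture. Cells (600/well) were premixed with reagent and rested 5 h before 23 nL of compound in DMSO was pinned.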

[3] = A CellTox Green Cytotoxicity Assay to monitor cytotoxicity in HEK293 cells - 16 hour (AID 1224888); note: nearly all actives have a fitted effect of over 35% in size
Method in brief: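 Fluorescence from a DNA-binding dye excluded by viable cells was measured repeatedly in the same HEK293 wells (600 cells/well) during continuous compound exposure at 37 C. Each assay gives one read point: 0, 8, 16, 24, 32 or 40 h.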

[4] = qHTS RealTime-Glo MT Cell Viability Assay in HepG2 cells - 0 hour (AID 1224889); note: nearly all actives have a fitted effect of over 50% in size
Method in brief: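 Viability was tracked continuously by NanoLuc luminescence from prosubstrate reduced by living HepG2 cells, at successive time points over 40 h of compound exposure. Cells with reagent were preincubated 5 h at 37 °C before compound addition.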

[5] = A CellTox Green Cytotoxicity Assay to monitor cytotoxicity in HepG2 cells - 8 hour (AID 1224890); note: nearly all actives have a fitted effect of over 45% in size
Method in brief: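 Real-time cytotoxicity: fluorescence of a cell-impermeant cyanine dye binding DNA of dead HepG2 cells, measured repeatedly (0–40 h) during compound exposure at 37 C. Cells seeded 600/well with reagent, dosed after 5 h.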

[6] = qHTS assay to identify small molecule HDAC inhibitors (AID 1259364); note: top concentration of the series differs between compounds; nearly all actives have a fitted effect of over 45% in size
Method in brief: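 Luminescence read after 30 min room-temperature HDAC-Glo incubation measures cellular class I/II HDAC activity. Compounds were applied for 2 hr at 37 C to HCT-116 wild-type cells seeded the day before.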

[7] = qHTS assay to identify small molecule HDAC inhibitors - cell viability counter screen (AID 1259365); note: series mostly up to about 92 µM; nearly all actives have a fitted effect of over 50% in size
Method in brief: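 Wild-type HCT-116 cells were seeded at 1,500 per well, incubated overnight at 37 C, then exposed to compounds in DMSO for 2hr. Viability was read by CellTiter-Glo luminescence after 30min at room temperature.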

[8] = qHTS assay to identify small molecule agonists of the sonic hedgehog signaling (Shh) pathway - cell viability counter screen (AID 1259366); note: nearly all actives have a fitted effect of over 50% in size
Method in brief: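 NIH/3T3-derived 3T3 Gli1-Luc cells (stable Gli1-responsive firefly luciferase reporter) were seeded, rested 4 hr at 37 C/5% CO2, then exposed to compounds in DMSO for 24 hr; viability was read by CellTiter-Fluor fluorescence in the same wells.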

[9] = qHTS assay to identify small molecule agonists of the sonic hedgehog signaling (Shh) pathway (AID 1259368; calls by dose curve; note: series mostly up to about 92 µM; nearly all actives have a fitted effect of over 15% in size)
Method in brief: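 Luminescence was read after 30 min at room temperature with luciferase reagent. Before that, 3T3Gli1-Luc cells (NIH/3T3 clone, stable Gli1-Luc reporter; 2,000/well) were exposed to compounds for 24 hr at 37C, 5% CO2, compounds being added 4 hr post-plating.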

[10] = qHTS assay to identify small molecule antagonists of the sonic hedgehog signaling (Shh) pathway (AID 1259369; calls by dose curve; note: nearly all actives have a fitted effect of over 45% in size)
Method in brief: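 Antagonist mode: compound added to 3T3 Gli1-Luc cells followed by conditioned-medium stimulation, 24 h at 37 C, 5% CO2. Inhibition taken as loss of Gli1-driven luciferase luminescence.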

[11] = target: Estrogen receptor beta (Homo sapiens) (UniProt Q92731); test: qHTS assay to identify small molecule agonists of the estrogen receptor beta (ER-beta) signaling pathway (AID 1259377; active = well fitted activation curve with a large enough effect in the signal ratio in the repeat runs, not every such curve was filed as active; the % refers to the signal ratio)
Chain of Estrogen receptor beta (Homo sapiens) (Q92731 whole entry, looked up): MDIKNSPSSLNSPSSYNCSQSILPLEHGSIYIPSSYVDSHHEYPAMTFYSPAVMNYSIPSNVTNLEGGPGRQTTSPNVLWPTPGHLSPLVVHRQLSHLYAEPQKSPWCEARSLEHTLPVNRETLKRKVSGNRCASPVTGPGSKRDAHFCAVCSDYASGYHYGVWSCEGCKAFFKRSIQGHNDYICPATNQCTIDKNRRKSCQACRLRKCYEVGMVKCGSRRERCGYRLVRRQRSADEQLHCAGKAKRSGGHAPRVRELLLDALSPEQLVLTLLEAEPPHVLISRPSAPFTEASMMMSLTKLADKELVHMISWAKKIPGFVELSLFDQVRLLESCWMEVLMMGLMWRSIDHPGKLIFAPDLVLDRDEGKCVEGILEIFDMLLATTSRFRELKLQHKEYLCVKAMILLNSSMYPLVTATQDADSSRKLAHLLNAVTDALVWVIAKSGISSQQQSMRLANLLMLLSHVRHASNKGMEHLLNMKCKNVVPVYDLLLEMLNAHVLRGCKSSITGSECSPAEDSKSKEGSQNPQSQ
Method in brief: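 ER-beta-UAS-bla HEK293T (GripTite) cells carrying a UAS-driven beta-lactamase reporter, in medium with 2% charcoal-stripped FBS, were exposed to compounds for 16 hr at 37C; LiveBLAzer B/G FRET substrate was then added and fluorescence read after 2 hours at room temperature.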

[12] = target: Estrogen receptor beta (Homo sapiens) (UniProt Q92731); test: qHTS assay to identify small molecule antagonists of the estrogen receptor beta (ER-beta) signaling pathway (AID 1259378; active = well fitted inhibition curve with a large enough effect in the signal ratio in the repeat runs, not every such curve was filed as active; the % refers to the signal ratio)
Method in brief: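 ER-beta-UAS-bla HEK293T cells in 2% charcoal-stripped FBS medium treated with compound plus 1nM final 17-beta-estradiol for 16 hr at 37C. Beta-lactamase reporter read by FRET substrate fluorescence after 2 hours at room temperature.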

[13] = qHTS assay to identify small molecule agonists of the androgen receptor (AR) signaling pathway in the presence of an antagonist - cell viability counter screen (AID 1259379);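 note: MDA-kb2 human breast cancer cells carrying an MMTV luciferase reporter; series mostly up to about 92 µM; nearly all actives have a fitted effect of over 25% in size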
Method in brief: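 Cytotoxicity counter-screen run in the same wells as the nilutamide-challenged (3.0 µM final) AR agonist assay in MDA-kb2 cells. Compounds tested at 15 concentrations for 16 h, 37 °C without CO2; CellTiter-Fluor fluorescence read.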

[14] = qHTS assay to identify small molecule agonists of the estrogen receptor beta (ER-beta) signaling pathway - cell viability counter screen (AID 1259380); note: nearly all actives have a fitted effect of over 30% in size
Method in brief: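 Cell viability counter screen: CellTiter-Glo luminescence (30 min, room temperature) measured in the same wells as the beta-lactamase readout, after 16 hr compound exposure at 37C of ER-beta-bla HEK293T cells in 2% charcoal-stripped FBS medium.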

[15] = qHTS assay to identify small molecule antagonists of the estrogen receptor alpha (ER-alpha) signaling pathway using the BG1 cell line in the presence of 0.1 nM 17-beta-estradiol - cell viability counter screen (AID 1259241); note: nearly all actives have a fitted effect of over 40% in size
Method in brief: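 VM7Luc4E2 cells (endogenous ER-alpha, 4×ERE-luciferase), hormone-starved 5 days in charcoal-stripped FBS, were treated with compounds plus 0.1 nM 17beta-estradiol for 22 hr at 37C; viability read in same wells as CellTiter-Fluor live-cell protease fluorescence.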

[16] = qHTS assay to identify small molecule antagonists of the sonic hedgehog signaling (Shh) pathway - cell viability counter screen (AID 1259367); note: nearly all actives have a fitted effect of over 55% in size
Method in brief: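 Fluorescence read-out (CellTiter-Fluor, 1 hr at 37C) taken after 23 hr compound treatment of 3T3 Gli1-Luc cells stimulated with conditioned medium. Cells were seeded at 2,000 per well and pre-incubated 4 hr.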

[17] = qHTS assay to identify small molecule antagonists of the androgen receptor (AR) signaling pathway using the MDA cell line in the presence of 0.5 nM R1881 - cell viability counter screen (AID 1259242); note: nearly all actives have a fitted effect of over 45% in size
Method in brief: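 Live-cell protease activity was measured by CellTiter-Fluor fluorescence after 30 min. Before that, MDA-kb2 MMTV-luciferase cells had 16 hr at 37C without CO2, exposed to test compounds and 0.5 nM R1881 final.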

[18] = target: Androgen receptor (Homo sapiens) (UniProt P10275); test: qHTS assay to identify small molecule antagonists of the androgen receptor (AR) signaling pathway using the MDA cell line in the presence of 0.5 nM R1881 (AID 1259243); note: nearly all actives have a fitted effect of over 50% in size
Chain of Androgen receptor (Homo sapiens) (P10275 whole entry, looked up): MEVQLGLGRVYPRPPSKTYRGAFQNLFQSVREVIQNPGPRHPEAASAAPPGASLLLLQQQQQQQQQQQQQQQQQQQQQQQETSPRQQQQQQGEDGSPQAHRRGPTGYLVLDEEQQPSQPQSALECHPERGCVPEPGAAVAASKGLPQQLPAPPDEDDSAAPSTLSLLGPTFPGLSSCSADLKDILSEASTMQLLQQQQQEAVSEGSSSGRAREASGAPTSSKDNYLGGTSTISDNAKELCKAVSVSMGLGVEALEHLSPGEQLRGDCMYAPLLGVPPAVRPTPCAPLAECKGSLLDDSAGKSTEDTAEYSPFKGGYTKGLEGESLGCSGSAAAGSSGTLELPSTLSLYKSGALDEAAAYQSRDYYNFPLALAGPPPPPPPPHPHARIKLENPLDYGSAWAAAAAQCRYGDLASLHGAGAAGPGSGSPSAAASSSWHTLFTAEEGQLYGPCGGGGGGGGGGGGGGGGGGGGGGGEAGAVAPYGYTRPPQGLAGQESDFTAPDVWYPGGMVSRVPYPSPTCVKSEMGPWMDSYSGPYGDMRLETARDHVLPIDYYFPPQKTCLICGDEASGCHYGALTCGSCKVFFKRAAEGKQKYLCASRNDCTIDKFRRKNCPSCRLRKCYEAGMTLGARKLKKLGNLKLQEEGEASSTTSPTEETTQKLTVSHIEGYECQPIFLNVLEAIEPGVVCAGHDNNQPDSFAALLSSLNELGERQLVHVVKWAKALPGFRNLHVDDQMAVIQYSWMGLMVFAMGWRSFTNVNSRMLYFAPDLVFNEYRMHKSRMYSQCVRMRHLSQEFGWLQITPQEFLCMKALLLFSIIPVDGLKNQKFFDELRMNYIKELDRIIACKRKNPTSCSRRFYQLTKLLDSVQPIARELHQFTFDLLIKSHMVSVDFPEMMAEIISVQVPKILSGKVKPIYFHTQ
Method in brief: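 Luminescent reporter readout (ONE-Glo, 30 min, room temperature) after 16 hr co-treatment of MDA-kb2 cells with test compounds and 0.5 nM R1881 final, at 37C without CO2. The MMTV-driven luciferase responds to both AR and GR.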

[19] = target: Estrogen receptor (Homo sapiens) (UniProt P03372); test: qHTS assay to identify small molecule antagonists of the estrogen receptor alpha (ER-alpha) signaling pathway using the BG1 cell line in the presence of 0.1 nM 17-beta-estradiol (AID 1259244); note: nearly all actives have a fitted effect of over 50% in size
Chain of Estrogen receptor (Homo sapiens) (P03372 whole entry, looked up): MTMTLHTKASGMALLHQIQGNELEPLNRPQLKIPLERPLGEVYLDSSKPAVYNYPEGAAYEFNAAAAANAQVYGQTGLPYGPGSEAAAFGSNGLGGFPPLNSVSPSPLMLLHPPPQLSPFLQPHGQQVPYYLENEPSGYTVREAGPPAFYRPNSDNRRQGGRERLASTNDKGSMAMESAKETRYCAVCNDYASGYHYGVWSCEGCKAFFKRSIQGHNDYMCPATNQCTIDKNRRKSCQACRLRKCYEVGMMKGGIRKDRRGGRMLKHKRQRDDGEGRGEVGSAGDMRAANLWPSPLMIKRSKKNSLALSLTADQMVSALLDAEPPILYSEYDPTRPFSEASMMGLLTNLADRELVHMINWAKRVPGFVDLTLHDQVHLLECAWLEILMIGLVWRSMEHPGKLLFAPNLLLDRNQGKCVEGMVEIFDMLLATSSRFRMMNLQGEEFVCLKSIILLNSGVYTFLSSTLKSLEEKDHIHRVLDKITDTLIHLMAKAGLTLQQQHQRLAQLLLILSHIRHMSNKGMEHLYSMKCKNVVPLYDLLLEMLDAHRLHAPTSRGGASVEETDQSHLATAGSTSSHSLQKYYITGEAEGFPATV
Method in brief: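 Luciferase luminescence (ONE-Glo, 30 min at room temperature) was read after 22 hr at 37C exposure to compounds plus 17beta-estradiol at 0.1 nM final. Cells were VM7Luc4E2 with endogenous ER-alpha and an ERE-driven luciferase, pre-cultured 5 days in hormone-depleted medium.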

[20] = qHTS assay to identify small molecule phospholipidosis (PLD) inducers (AID 1259344; active = well fitted curve in the direction sought with a large enough effect; an effect the other way counts as inactive or inconclusive)
Method in brief: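 Read-out is LipidTOX Red fluorescence (ex 595/em 615) imaged in HepG2 cells after 24 h compound exposure at 37 C, with Hoechst nuclear counterstain (ex 352/em 461) allowing per-cell normalisation.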
% is set by controls: 0 for no effect and ±100 for the full control effect.

O=S(=O)(O)c1cc(O)ccc1O
inactive: Potency [1] | Potency [2] | Potency [3] | Potency [4] | Potency [5] | Potency [6] | outcome [7] | Potency [8] | outcome [9] | Potency [10] | Potency [11] | outcome [12] | Potency [13] | outcome [14]

O=C1OC(=O)c2ccccc21
inactive: Potency [1] | Potency [2] | Potency [3] | Potency [4] | Potency [5] | Potency [15] | Potency [6] | outcome [7] | Potency [8] | Potency [16] | outcome [9] | Potency [10] | Potency [11] | outcome [12] | Potency [13] | outcome [14]

CC(=O)OCCCc1ccccc1
inactive: Potency [1] | Potency [2] | Potency [3] | Potency [4] | Potency [5] | Potency [15] | Potency [17] | Potency [6] | Potency [8] | Potency [16] | Potency [10] | Potency [11] | outcome [12] | Potency [13] | outcome [14]

O=C(O)c1ccccc1C(=O)Nc1ccc(S(=O)(=O)Nc2nccs2)cc1
inactive: Potency [1] | Potency [2] | Potency [3] | Potency [4] | Potency [5] | Potency [15] | outcome [18] | Potency [6] | outcome [7] | Potency [16] | outcome [9] | Potency [10] | Potency [11] | outcome [14]

O=c1cc(O)c(Cl)c[nH]1
inactive: Potency [1] | Potency [2] | Potency [3] | Potency [4] | Potency [15] | Potency [17] | Potency [6] | outcome [7] | Potency [16] | outcome [9] | Potency [11] | outcome [12] | Potency [13] | outcome [14]

O=C(Nc1cccc(C2=NCCN2)c1)Nc1cccc(C2=NCCN2)c1
inactive: activity change, negative = cytotoxicity [1] -1.62% [at 15.8 µM] | activity change, negative = cytotoxicity [2] -0.375% [at 15.8 µM] | activity change [3] -6.11% [at 15.8 µM, stronger effect = higher value] | activity change, negative = cytotoxicity [4] -1.91% [at 15.8 µM] | cytotoxicity increase [5] -10.2% [at 15.8 µM] | activity change, negative = cytotoxicity [15] -3.18% [at 19 µM] | activity change, negative = inhibition [19] -4.15% [at 19 µM] | outcome [20] | activity change, negative = inhibition [6] 3.65% [at 19 µM] | activity change, negative = cytotoxicity [7] 1.17% [at 19 µM] | viability change, negative = cytotoxic [8] 8.12% [at 19 µM] | viability change, negative = cytotoxic [16] 0.404% [at 19 µM] | activity change, negative = inhibition [10] 17.1% [at 19 µM] | activity change, negative = cytotoxicity [13] 1.81% [at 19 µM] | activity change, negative = cytotoxicity [14] 2.07% [at 19 µM]

OCCCCCCCl
inactive: Potency [1] | Potency [2] | Potency [3] | Potency [4] | Potency [15] | Potency [19] | outcome [7] | Potency [8] | Potency [16] | outcome [9] | Potency [11] | outcome [12] | Potency [13] | outcome [14]

Nc1cc(C(=O)O)ccc1Cl
inactive: Potency [1] | Potency [2] | Potency [3] | Potency [4] | Potency [15] | Potency [17] | outcome [18] | Potency [19] | Potency [8] | outcome [9] | Potency [10] | Potency [11] | outcome [12] | Potency [13] | outcome [14]

C=CCOc1c(Br)cc(Br)cc1Br
inactive: Potency [1] | Potency [2] | Potency [3] | Potency [4] | Potency [15] | Potency [17] | Potency [19] | outcome [7] | Potency [16] | outcome [9] | Potency [10] | Potency [11] | outcome [12] | Potency [13] | outcome [14]

Nc1ccc(S(=O)(=O)Nc2ccccn2)cc1
inactive: Potency [1] | Potency [2] | Potency [3] | Potency [4] | Potency [15] | Potency [17] | outcome [18] | Potency [19] | Potency [6] | Potency [8] | Potency [16] | outcome [9] | Potency [10] | Potency [11] | outcome [12] | Potency [13] | outcome [14]

Cc1ncc([N+](=O)[O-])n1CC(O)CCl (stereo unspecified)
inactive: Potency [1] | Potency [2] | Potency [3] | Potency [4] | Potency [5] | Potency [15] | outcome [18] | Potency [6] | outcome [7] | Potency [8] | Potency [13] | outcome [14]

c1ccccc1
inactive: Potency [1] | Potency [2] | Potency [3] | Potency [4] | Potency [5] | Potency [6] | Potency [8] | Potency [16] | outcome [9] | Potency [10] | Potency [13] | outcome [14]

CCC(C)(CCC(C)C)C(=O)[O-].CCC(C)(CCC(C)C)C(=O)[O-].[Zn+2] (stereo unspecified)
inactive: Potency [1] | Potency [2] | Potency [3] | Potency [4] | Potency [5] | Potency [15] | Potency [6] | outcome [7] | Potency [16] | outcome [9] | Potency [10] | Potency [13] | outcome [14]
